MEX-5 binding: C. elegans MEX-5 TCR-2 RNA binding activity; MEX-5/FITC-TCR2 RNA binding, fluorescence polarization; stronger effect = lower value; activity score (negative = inhibition of binding), % at 10 µM; Q9XUB2; 300,000 compounds, 0.38% hits;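 active = inhibition past about -25% in most replicates, and total fluorescence under double the plate's negative control median, limit read from the data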;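 note: 0% = DMSO and -100% = 5 µM competing unlabeled TCR2 RNA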
E coli Lon inh: inhibits E. coli Lon protease | P0A9M0 | purified E. coli Lon protease, fluorescence polarization | inhibition, % at 7.94 µM | 360,000 compounds, 0.42% hits; in the data active = inhibition above about 13%, passing the limit was not always enough;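 note: 0% = enzyme with probe and DMSO and 100% = no enzyme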
GLD-1 RNA inh: GLD-1-TGE RNA interaction inhibition (C. elegans) | 320,000 compounds, 0.44% hits | inhibition, % at 5.96 µM | Q17339 | AID 2280 | purified GLD-1 + fluorescein TGE RNA, fluorescence polarization;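 active = percent inhibition above a per-plate cutoff, the plate mean of test compounds plus 3 SD, cut at about 30% in these data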;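 note: 0% = DMSO wells with GLD-1 and probe and 100% = wells lacking GLD-1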
Target sequence (Q17339 whole entry, looked up): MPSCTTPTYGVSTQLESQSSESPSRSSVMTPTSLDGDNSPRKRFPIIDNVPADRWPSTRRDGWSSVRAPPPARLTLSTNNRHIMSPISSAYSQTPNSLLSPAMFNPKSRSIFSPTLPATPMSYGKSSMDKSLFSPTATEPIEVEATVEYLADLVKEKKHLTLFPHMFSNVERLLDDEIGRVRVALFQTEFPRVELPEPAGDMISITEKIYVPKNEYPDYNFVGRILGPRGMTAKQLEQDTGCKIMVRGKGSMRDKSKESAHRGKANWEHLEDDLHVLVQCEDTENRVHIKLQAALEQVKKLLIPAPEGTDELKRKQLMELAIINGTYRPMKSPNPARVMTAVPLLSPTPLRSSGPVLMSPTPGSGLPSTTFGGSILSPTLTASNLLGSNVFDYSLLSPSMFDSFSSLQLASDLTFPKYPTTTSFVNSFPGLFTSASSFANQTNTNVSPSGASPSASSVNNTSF
MCL1 BIM primary: disrupts human MCL1 binding to BIM-BH3 peptide. inhibition, % at 10.9 µM. 320,000 compounds, 0.68% hits. GST-MCL1 / FITC-Bim-BH3 fluorescence polarization. Q07820;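 active = inhibition above the mean inhibition of all tested compounds plus 3 SD, set per campaign, cut at about 40% in these data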;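 note: 0% = DMSO wells and 100% = unlabeled Bim-BH3 peptide control; higher means more loss of mP so more displacement of Bim peptide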
EBV gp42 block: blocks Epstein-Barr virus glycoprotein 42 binding; Fluorescence polarization binding assay, mP read-out; inhibition, % (tested at 21.74 µM); AID 1085; 220,000 compounds, 0.42% hits; in the data active = inhibition above about 50%
Bcl-xL primary: blocks human Bcl-xL binding to Bim BH3 peptide | Q07817 | GST-Bcl-xL / FITC-Bim BH3 peptide fluorescence polarization | inhibition, % at 10.9 µM | 320,000 compounds, 0.7% hits | AID 2129;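 active = inhibition above the mean of all tested compounds plus 3 SD, cutoff set per campaign, cut at about 30% in these data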;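 note: 0% = DMSO wells and 100% = unlabeled Bim-BH3 peptide competitor; inhibitors lower millipolarization by displacing the labeled peptide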
eLon confirm: E. coli Lon inhibition confirmation. shares compounds with E coli Lon inh. purified E. coli Lon, fluorescence polarization. inhibition, % at 7.94 µM. 1,400 compounds, 31% hits. AID 602230; in the data active = inhibition above about 16%;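 note: 0% = enzyme with probe and DMSO and 100% = no enzyme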
* hit, by the source's call. Shown are actives, neighbours in structure and some others; about 1.5% of the full set was active somewhere.

`COc1ccc(O)c(C(=O)c2cnn(-c3ccccn3)c2)c1` gave MEX-5 binding 2, E coli Lon inh 84*, GLD-1 RNA inh -6, MCL1 BIM primary -8, EBV gp42 block -1, Bcl-xL primary 0 and eLon confirm -13.
CC(C)(C)OC(=O)C[C@@H]1C/C=C\C[C@H](CC(=O)NCCO)C(=O)N2CCC[C@H]2COC1=O was read as E coli Lon inh 111*, GLD-1 RNA inh 10 and eLon confirm -7.
For C[C@H](NC(=O)[C@@H]1CSC2c3ccccc3C(=O)N21)C(=O)NCCc1ccc(F)cc1 (some centres not stated) the results were MEX-5 binding -1, E coli Lon inh 23*, GLD-1 RNA inh 6, MCL1 BIM primary 4, Bcl-xL primary 4 and eLon confirm -3.
Screening O=C(Nc1ccncc1)c1cc(S(=O)(=O)N2CCCC2)ccc1Cl returned E coli Lon inh 21*, GLD-1 RNA inh 4 and eLon confirm -5.
Screening COc1cc(/C=N/NC(=O)COc2ccc(-n3cnnn3)cc2)ccc1OCC(N)=O returned MEX-5 binding 1, E coli Lon inh 22*, GLD-1 RNA inh 3, MCL1 BIM primary 6, EBV gp42 block -4, Bcl-xL primary 2 and eLon confirm -3.
COc1ccc(S(=O)(=O)Cc2ccc(C(=O)NC3CCCCC3)o2)cc1 was read as MEX-5 binding 1, E coli Lon inh 27*, GLD-1 RNA inh 0, MCL1 BIM primary 2, Bcl-xL primary 3 and eLon confirm -8.
COC(=O)c1ccc(OC(=O)c2ccccn2)cc1 was read as MEX-5 binding 2, E coli Lon inh -9, GLD-1 RNA inh 6, MCL1 BIM primary -2, EBV gp42 block -29 and Bcl-xL primary -4.
Cc1cc(C(=O)NNS(=O)(=O)c2cc(C(=O)O)ccc2Cl)c(C)n1-c1ccccc1 was read as E coli Lon inh -7, GLD-1 RNA inh 1, MCL1 BIM primary 11 and Bcl-xL primary 4.
`COC(=O)c1ccc(OC(=O)c2cccnc2SC)cc1` gave MEX-5 binding -4, E coli Lon inh 88*, GLD-1 RNA inh -8, MCL1 BIM primary -10, Bcl-xL primary -8 and eLon confirm -16.
COc1ccccc1CN1CCC(n2nccc2NC(=O)CCOc2ccccc2)CC1 was read as MEX-5 binding 1, E coli Lon inh -4, GLD-1 RNA inh 5, MCL1 BIM primary 2 and Bcl-xL primary 6.
For O=C(c1nc2ccccn2c1CN1CCCC(O)C1)N1CCN(C2CCCCC2)CC1 (configuration not stated) the results were MEX-5 binding -9, E coli Lon inh 19*, GLD-1 RNA inh 9, MCL1 BIM primary 18, Bcl-xL primary 23 and eLon confirm 4.
Screening COc1ccc(-c2[nH]ncc2CNC(C)CCn2cccn2)c(F)c1 (configuration not stated) returned MEX-5 binding 1, E coli Lon inh 6, GLD-1 RNA inh -3, MCL1 BIM primary 5, EBV gp42 block -13 and Bcl-xL primary 4.
Screening CNC(=O)CSc1nc2cccnc2n1-c1ccc(F)cc1 returned MEX-5 binding 2, E coli Lon inh 28* and eLon confirm -11.
`COc1ccc(CN(C)C(C)C(=O)N(C)CC(=O)Nc2ccc(C)cc2)cc1F` (configuration not stated) gave E coli Lon inh -20, GLD-1 RNA inh 5, MCL1 BIM primary -4 and Bcl-xL primary 0.
`Cc1nc(CC(=O)N2CCN(c3cccc(C)c3C)CC2)cs1` gave MEX-5 binding -2, E coli Lon inh 24*, GLD-1 RNA inh 7, MCL1 BIM primary 16, EBV gp42 block -2, Bcl-xL primary 15 and eLon confirm 2.
Screening Cc1cc(C)c(NC(=O)C(C)N2CCCCCC2)c(C)c1 (configuration not stated) returned MEX-5 binding -3, E coli Lon inh 71*, GLD-1 RNA inh 9, MCL1 BIM primary -2, Bcl-xL primary 2 and eLon confirm -5.
`Cc1ccc2oc(=O)c3cc(C(=O)NCCCN4C(C)CCCC4C)sc3c2c1` (configuration not stated) gave MEX-5 binding -1, E coli Lon inh -11, GLD-1 RNA inh 0, MCL1 BIM primary 4 and Bcl-xL primary 4.
Screening COc1ccc(/C=C2/SC(c3ccc(C)cc3)=NC2=O)cc1OC returned MEX-5 binding inconclusive, E coli Lon inh -146, GLD-1 RNA inh -63, MCL1 BIM primary -95, EBV gp42 block 13 and Bcl-xL primary -56.
`CCCN1C(=O)/C(=C/c2c(NCCCOCC)nc3c(C)cccn3c2=O)SC1=S` gave E coli Lon inh -48 and EBV gp42 block -27.
Screening COC(=O)[C@H](CC(C)C)NC(=O)Cn1cnc2c(SC)nc(N)nc21 returned E coli Lon inh 12*, GLD-1 RNA inh 9 and eLon confirm 2.
`CCOC(=O)C1(Cc2cccc(Cl)c2)CCCN(C(=O)c2cc(C(C)C)nn2C)C1` (configuration not stated) gave MEX-5 binding 2, E coli Lon inh 3, GLD-1 RNA inh 8, MCL1 BIM primary 4 and Bcl-xL primary 6.
For O=C(c1ccc(Cl)cc1)N1CCC2CC1c1cc(-c3ccccc3)ccc12 (configuration not stated) the results were E coli Lon inh 16* and eLon confirm 4.
Screening O=C(Nc1ccc(Br)cc1)c1ccc2ncsc2c1 returned MEX-5 binding 0, E coli Lon inh -4, GLD-1 RNA inh 1, MCL1 BIM primary -10 and Bcl-xL primary -2.
For O=C1c2ccccc2-c2n[nH]c(=O)c3ccc(N4CCCCC4)c1c23 the results were MEX-5 binding -1, E coli Lon inh 14, GLD-1 RNA inh 3, MCL1 BIM primary 9, EBV gp42 block 4 and Bcl-xL primary 14.
CC1(C)CC(=O)C2=C(C1)Nc1ccccc1NC2c1ccccc1F (configuration not stated) was read as MEX-5 binding 0, E coli Lon inh 34*, GLD-1 RNA inh 7, MCL1 BIM primary 9, Bcl-xL primary 8 and eLon confirm 2.
For C[C@@H](C(=O)OCC(=O)c1ccccc1)N1C(=O)C2CCCCC2C1=O (some centres not stated) the results were E coli Lon inh 0 and GLD-1 RNA inh 0.

Source: PubChem (several laboratories)
